Measured values reported in PubChem BioAssay (NCATS).
Results filed as inconclusive are left out. The source made the active and inactive calls. Unless noted, calls follow the shape of the dose curve; as a rule, active = well fitted curve in the direction sought with a large enough effect; inconclusive = small, poorly fitted or top-dose-only effect, or another doubt; inactive = no such curve, though single readings can be large; an effect the other way counts as inactive or inconclusive.

Assays:
[1] = qHTS profiling of the MIPE4 collection as inhibitors of Plasmodium falciparum (3D7) proliferation (AID 743344; call rule not given here;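 also: scaled between DMSO vehicle wells and 0.29 µM artemisinin as full inhibition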); conditions: P. falciparum 3D7 in erythrocytes, SYBR Green DNA fluorescence, 72 h; at 28.5 µM unless noted
Procedure, shortened: (§1)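 Erythrocytes infected with P. falciparum (0.3% parasitemia, 2.5% hematocrit) incubated with compounds 72 h at 37 C, 5% CO2. Lysis with saponin/Triton buffer containing SYBR Green I, overnight at room temperature in the dark; DNA fluorescence (485/535 nm) normalised to 0.29 uM artemisinin and DMSO.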

[2] = qHTS profiling of the MIPE4 collection as inhibitors of Plasmodium falciparum (DD2) proliferation (AID 743345; call rule not given here); conditions: P. falciparum Dd2 in erythrocytes, SYBR Green DNA, 72 h; at 28.5 µM unless noted
Procedure, shortened: as §1

[3] = qHTS profiling of the MIPE4 collection as inhibitors of Plasmodium falciparum (DD2) proliferation (Rep 2) (AID 743346; call rule not given here); conditions: P. falciparum Dd2 in erythrocytes, SYBR Green DNA, 72 h; at 28.5 µM unless noted
Procedure, shortened: as §1

[4] = qHTS profiling of the MIPE4 collection as inhibitors of Plasmodium falciparum (HB3) proliferation (AID 743347; call rule not given here;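 also: plate controls were DMSO vehicle wells for no effect and artemisinin wells for full effect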); conditions: P. falciparum HB3 in erythrocytes, SYBR Green DNA, 72 h; at 28.5 µM unless noted
Procedure, shortened: as §1

[5] = High-throughput drug toxicity screening in the BPDCN cell line Gen2.2 (AID 1224824; call rule not given here;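 also: cells exposed to compounds for 48 h before reading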); conditions: Gen2.2 BPDCN cells; at 45.8 µM (top of the series) unless noted
Procedure, shortened: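 Gen2.2 cells, 500 per well in phenol red-free RPMI with 10% FBS, exposed to compounds 48 h at 37 C, 5% CO2; viability by CellTiter-Glo luminescence. Percent activity scaled to DMSO (100%) and 9.2 uM bortezomib final (0%).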

[6] = High-throughput drug toxicity screening in the BPDCN cell line Cal-1 (AID 1224825; call rule not given here); conditions: Cal-1 BPDCN cell viability, qHTS; at 45.8 µM (top of the series) unless noted
Procedure, shortened: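 Cal-1 cells, 500 per well in phenol-red-free RPMI with 10% FBS, exposed to compounds for 48 hours at 37C, 5% CO2. Viability read by CellTiter-Glo luminescence; percent activity normalized to DMSO (100%) and 9.2 uM bortezomib final (0%).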

[7] = qHTS assay for measurement of the activity of small molecule inhibitors on Zika virus induced Caspase-3 activity in human astrocytoma cells (AID 1224859); conditions: SNB-19 ZIKV-induced caspase-3/7, luminescence, 6 h; series mostly up to 45.7 µM;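 also: plate controls were ZIKV-infected untreated cells for no effect and uninfected cells for full effect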
Procedure, shortened: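 Luminescent caspase-3/7 read-out (30 min reagent, room temperature) in human SNB-19 cells infected 6 h with ZIKV (2 FFU/cell) after 1 h compound pre-incubation; Data were normalised to uninfected and infected wells.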

[8] = qHTS Screen of the MIPE 4.0 Collection Against Ewings Sarcoma (RDES) (AID 1259252); conditions: RD-ES Ewing sarcoma viability, CellTiter-Glo, 48 h; series mostly up to 45.8 µM; also: nearly all actives have a fitted effect of over 35% in size; also: potency is read from the fitted curve at half-maximal effect
Procedure, shortened: (§2)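 Viability screen: 48 h incubation at 37C, 95% humidity, 5% CO2 with serially titrated compound, followed by CellTiter-Glo readout.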

[9] = qHTS Screen of the MIPE 4.0 Collection Against Ewings Sarcoma (TC71) (AID 1259253); conditions: TC71 Ewing sarcoma viability, CellTiter-Glo, 48 h; series mostly up to 45.8 µM; also: nearly all actives have a fitted effect of over 40% in size; also: potency is read from the fitted curve at half-maximal effect
Procedure, shortened: as §2

[10] = qHTS Screen of the MIPE 4.0 Collection Against Ewings Sarcoma (EW8) (AID 1259255); conditions: EW8 Ewing sarcoma viability, CellTiter-Glo, 48 h; series mostly up to 45.8 µM; also: nearly all actives have a fitted effect of over 35% in size; also: potency is read from the fitted curve at half-maximal effect;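 as to viability: 100% = DMSO-treated cells and 0% = medium-only wells without cells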
Procedure, shortened: as §2

[11] = qHTS Screen of the MIPE 4.0 Collection Against Ewings Sarcoma (TC32) (AID 1259256); conditions: TC32 Ewing sarcoma viability, CellTiter-Glo, 48 h; series mostly up to 45.8 µM; also: nearly all actives have a fitted effect of over 45% in size; also: potency is read from the fitted curve at half-maximal effect
Procedure, shortened: as §2

[12] = qHTS assay for cell viability of HEK293 cells (AID 743288); conditions: ATP luminescence (CellTiter-Glo), 18 h, stronger effect = lower value; also: % is scaled to controls: 0 for no effect and ±100 for the full control effect; nearly all actives have a fitted effect of over 50% in size
Procedure, shortened: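 Parental HEK293 cells, 2,000 per well, preincubated at least 5 h at 37 C, then exposed to compounds in DMSO for 18 h at 37 C. Viability by CellTiter-Glo ATP luminescence after 30 min at room temperature.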

[13] = qHTS assay for cell viability of the p53RE-bla HCT-116 cell line (AID 743292); conditions: p53RE-bla HCT-116 viability, ATP luminescence, 16 h; series mostly up to 95 µM; also: % is scaled to controls: 0 for no effect and ±100 for the full control effect; nearly all actives have a fitted effect of over 55% in size
Procedure, shortened: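 CellSensor p53RE-bla HCT-116 cells (4,000/well) pre-incubated 5 h at 37 C, then exposed to compounds in DMSO for 16 h at 37 C. Viability read as ATP content by CellTiter-Glo luminescence after 30 min at room temperature.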

[14] = qHTS profiling for inhibitors of Plasmodium falciparum (3D7) proliferation (AID 743322);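 also: infected erythrocytes exposed to compound for 72 h before lysis; 100% = DMSO vehicle wells and 0% = 0.29 µM artemisinin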; conditions: P. falciparum 3D7 proliferation; at 28.7 µM (top of the series)
Procedure, shortened: as §1

[15] = qHTS profiling for inhibitors of Plasmodium falciparum (DD2) proliferation (AID 743323; call rule not given here); conditions: lower = more inhibition; at 28.7 µM (top of the series)
Procedure, shortened: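 P. falciparum Dd2-infected erythrocytes (0.3% parasitemia, 2.5% hematocrit) exposed 72 h at 37 C, 5% CO2. Lysis with SYBR Green, overnight at room temperature, fluorescence 485/535 nm; normalized to 0.29 uM artemisinin and DMSO.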

[16] = qHTS profiling for inhibitors of Plasmodium falciparum (HB3) proliferation (AID 743324); conditions: Plasmodium falciparum HB3 blood-stage proliferation; at 28.7 µM (top of the series);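 also: 100% = DMSO vehicle wells and 0% = artemisinin-treated control wells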
Procedure, shortened: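 P. falciparum HB3 grown in erythrocytes (0.3% parasitemia, 2.5% hematocrit final) with compound for 72 h at 37 C, 5% CO2. Parasite DNA detected by SYBR Green after saponin/triton lysis overnight; normalized to 0.29 uM artemisinin and DMSO.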

In the case of COc1ccc([C@@H]2CNC(=O)C2)cc1OC1CCCC1, the parasite growth, % of DMSO control [1] is reported as 106%, the parasite growth remaining, % of DMSO control (lower = more inhibition) [2] is reported as 96.4% and the parasite growth, % of control (lower = inhibition) [3] is reported as 67%. It also gave a growth, % of control [4] of 102%, a cell viability, % of control (lower = more cytotoxic) [5] of 107% and a viability (% of control) [6] of 108%. The Potency [7] was “inactive”, the Potency [8] was 0.833 µM (active) and the Potency [9] was 2.35 µM (active). For the same compound, the Potency [10] was 9.35 µM (active) and the Potency [11] was 1.87 µM (active).

For Cc1noc(-c2ccc(CSCCC(=O)O)cc2)c1NC(=O)OC(C)c1ccccc1Cl (stereo unspecified), the parasite growth, % of control (lower = inhibition) [3] was 49.9%, the growth, % of control [4] was 61.1% and the cell viability, % of control (lower = more cytotoxic) [5] was 157%. The viability (% of control) [6] was 103%, the Potency [7] was “inactive” and the Potency [8] was “inactive”. The Potency [9] was “inactive”, the Potency [10] was “inactive” and the Potency [11] was “inactive”.

Compound CCCCCCCCCCCC(CC1OC(=O)C1CCCCCC)OC(=O)C(CC(C)C)NC=O (stereo unspecified) has a parasite growth, % of DMSO control [1] of 7.26%, a parasite growth remaining, % of DMSO control (lower = more inhibition) [2] of 13.8% and a parasite growth, % of control (lower = inhibition) [3] of 17%. It also gave a growth, % of control [4] of 3.37%, a cell viability, % of control (lower = more cytotoxic) [5] of 82.8% and a viability (% of control) [6] of 89.4%. For the same compound, the Potency [7] was “inactive”, the Potency [8] was “inactive” and the Potency [9] was “inactive”. For the same compound, the Potency [10] was “inactive” and the Potency [11] was “inactive”.

With O=C1c2cccc(O)c2C(=O)c2c(O)cc(CO)cc21 the max response [12] was -3.37% (inactive), the outcome [13] was “inactive” and the cell viability, % of control (lower = more cytotoxic) [5] was 161%. The viability (% of control) [6] was 116%, the Potency [7] was “inactive” and the Potency [8] was “inactive”. The Potency [9] was “inactive”, the Potency [10] was “inactive” and the Potency [11] was “inactive”.

Compound OC[C@H]1OC(O)C[C@@H](O)[C@H]1O (stereo partly specified) has a parasite growth, % of DMSO control [1] of 96.9%, a growth, % of control [4] of 86.6% and a cell viability, % of control (lower = more cytotoxic) [5] of 118%. For the same compound, the viability (% of control) [6] was 115%, the Potency [7] was “inactive” and the Potency [8] was “inactive”. The Potency [9] was “inactive”, the Potency [10] was “inactive” and the Potency [11] was “inactive”.

Work on Nc1ccn(C2CO[C@H](CO)O2)c(=O)n1 (stereo partly specified) yielded a parasite growth, % of DMSO control [1] of 95.7%, a parasite growth remaining, % of DMSO control (lower = more inhibition) [2] of 105% and a parasite growth, % of control (lower = inhibition) [3] of 89.7%. For the same compound, the growth, % of control [4] was 75.5%, the cell viability, % of control (lower = more cytotoxic) [5] was 203% and the viability (% of control) [6] was 99.2%. For the same compound, the Potency [7] was “inactive”, the Potency [8] was “inactive” and the Potency [9] was “inactive”. For the same compound, the Potency [10] was “inactive” and the Potency [11] was “inactive”.

Work on COc1cc(C[C@@H](CO)[C@H](CO)Cc2ccc(O)c(OC)c2)ccc1O yielded a parasite growth, % of DMSO control [1] of 90.4%, a parasite growth, % of control (lower = inhibition) [3] of 80.4% and a growth, % of control [4] of 96.5%. For the same compound, the cell viability, % of control (lower = more cytotoxic) [5] was 55.1%, the viability (% of control) [6] was 23.4% and the Potency [7] was “inactive”. The Potency [8] was 0.209 µM (active), the Potency [9] was 0.372 µM (active) and the Potency [10] was 0.743 µM (active). The Potency [11] was 0.372 µM (active).

CCC(C=C[C@@H]1OC(=O)C=C[C@H]1C)=C[C@H](C)CC=CC(C)=C[C@@H](C)C(=O)[C@@H](C)[C@H](O)[C@@H](C)CC(C)=CC(=O)O showed a parasite growth, % of DMSO control [1] of 402% [at 1.06 µM], a parasite growth remaining, % of DMSO control (lower = more inhibition) [2] of 97.4% [at 1.06 µM] and a parasite growth, % of control (lower = inhibition) [3] of 106% [at 1.06 µM]. The growth, % of control [4] was 577% [at 1.06 µM], the cell viability, % of control (lower = more cytotoxic) [5] was 5.63% [at 1.72 µM] and the viability (% of control) [6] was 5.92% [at 1.72 µM]. For the same compound, the activity change, negative = inhibition [7] was 5.61% [at 1.73 µM] (inactive), the Potency [8] was 0.022 µM (active) and the Potency [9] was 0.022 µM (active). For the same compound, the Potency [10] was 0.0156 µM (active) and the Potency [11] was 0.0139 µM (active).

In the case of N#Cc1ccc(COC[C@H]2O[C@@H](n3c(NCc4ccc(Cl)c(Cl)c4)nc4c(N)ncnc43)[C@@H](O)[C@@H]2O)cc1, the remaining parasite growth % (stronger effect = lower value) [14] is reported as 37.7%, the activity, percent of control [15] is reported as 23.4% and the remaining proliferation (% of control), lower = more inhibition [16] is reported as 21.1%. For the same compound, the parasite growth, % of DMSO control [1] was 20.4%, the parasite growth remaining, % of DMSO control (lower = more inhibition) [2] was 48.6% and the parasite growth, % of control (lower = inhibition) [3] was 23.2%. For the same compound, the growth, % of control [4] was 23.2%, the cell viability, % of control (lower = more cytotoxic) [5] was 10.7% and the viability (% of control) [6] was 3.42%. The Potency [7] was “inactive”, the Potency [8] was 9.35 µM (active) and the Potency [9] was 9.35 µM (active). For the same compound, the Potency [10] was 9.35 µM (active) and the Potency [11] was 5.26 µM (active).

O=C(Nc1nnc(-c2ccco2)o1)c1cc(-c2ccccc2)nc2ccccc12 gave a parasite growth, % of DMSO control [1] of 51.6%, a parasite growth remaining, % of DMSO control (lower = more inhibition) [2] of 94.4% and a parasite growth, % of control (lower = inhibition) [3] of 42.6%. It also gave a growth, % of control [4] of 18.7%, a cell viability, % of control (lower = more cytotoxic) [5] of 42.4% and a viability (% of control) [6] of 17.3%. The Potency [7] was “inactive”, the Potency [8] was 16.6 µM (active) and the Potency [9] was 16.6 µM (active). For the same compound, the Potency [10] was 23.5 µM (active) and the Potency [11] was 13.2 µM (active).

Compound C=CC1=C(C(=O)O)N2C(=O)[C@@H](NC(=O)C(=NO)c3csc(N)n3)[C@H]2SC1 has a parasite growth remaining, % of DMSO control (lower = more inhibition) [2] of 95.1%, a parasite growth, % of control (lower = inhibition) [3] of 103% and a growth, % of control [4] of 68.4%. For the same compound, the cell viability, % of control (lower = more cytotoxic) [5] was 116%, the viability (% of control) [6] was 105% and the Potency [7] was “inactive”. The Potency [8] was “inactive”, the Potency [9] was “inactive” and the Potency [10] was “inactive”. The Potency [11] was “inactive”.
